Source: PubChem BioAssay AID1745849 (National Center for Advancing Translational Sciences (NCATS), 2022)
Among all 2,100 compounds or so, about 320 (15%) were called active. About 52% were inconclusive and are not listed. The call rests on the fitted dose curve; in most records, active means well fitted cell-killing curve with a large enough effect; inconclusive means small, poorly fitted or top-dose-only effect, or effect the other way; inactive means flat fitted curve, though single readings scatter. The list shows a part of the results. Entries that show only a call come without a potency.

Assay: Viability Counterscreen for CMV-Luciferase Assay of Inhibitors of ATXN expression; further: nearly all actives have a fitted effect of over 55% in size
Conditions: HEK-293 CMV-luciferase cells viability, protease fluorescence, 24 h
How it was run: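 Luminescence read-out: SteadyGlo added, 5 min RT, measured in CMV-luciferase HEK-293 cells after 24 hr compound treatment (several concentrations). Viability counterscreen: 25 uM Gly-Phe-7-amino-4-trifluoromethylcoumarin, 30 min at 37 degree C, fluorescence ex 405/em 540 nm.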
Potency means the concentration at half of the fitted maximal effect.

SMILES	Potency
O=C(/C=C\c1ccccc1)NCC(=O)N/N=C/c1ccc(O)cc1O	10 µM (active)
c1ccc(-c2cc3c(N4CCN(c5ccccc5)CC4)ncnc3s2)cc1	inactive
CCC(=O)NC(c1ccc(C)cc1)c1cc([N+](=O)[O-])c2cccnc2c1O (stereo not given)	15.8 µM (active)
O=C(O)COc1ccc2oc3ccccc3c2c1	inactive
COC(=O)COc1ccc(-c2nccc(-c3ccccn3)n2)cc1	inactive
c1cnc2c(c1)ccc1cccnc12	5.01 µM (active)
CSc1sc(C(=O)NN)c2c1C1(CCC2)SCCS1	inactive
CCOC(=O)c1sc2nc(CSc3ccccc3)nc(NCCN(C)C)c2c1C	inactive
CC1Sc2ccc(S(=O)(=O)CCC(=O)N3CCN(c4cccc(Cl)c4)CC3)cc2NC1=O (stereo not given)	inactive
CN1C(=O)/C(=C/c2ccccc2F)Sc2ccc(C(=O)N3CCCC3)cc21	inactive
O=C(Nc1cccnc1)C1Cc2c(-c3ccc4c(c3)OCO4)ccnc2O1 (stereo not given)	inactive
CCc1nc2c(OCc3ccc(Cl)cc3Cl)cccn2c1N(C=O)Cc1ccc(OC)cc1	inactive
Cc1ccc(NC(=O)c2ccc(-c3nn(C)c(=O)c4ccccc34)cc2)cc1	inactive
CC(=O)NC(c1ccco1)c1ccc2cccnc2c1O (stereo not given)	inactive
Cc1ccc(NC(=O)CCC(=O)c2cc(C)sc2C)nc1	inactive
CC1(C)c2[nH]c3ccccc3c2C[C@H]2C(=O)N(Cc3ccccc3F)C(=O)N21	inactive
O=C(CSc1nc2ncc(Br)cc2[nH]1)Nc1ccccc1-c1ccccc1	inactive
COCC(=O)OC/C(O)=C(\C#N)c1nc2ccccc2[nH]1	inactive
CN(C)c1nc(N/N=C/c2c[nH]c3ccccc23)nc(N2CCOCC2)n1	inactive
O=C(N/N=C\c1cc(Cl)ccc1O)c1ccc(S(=O)(=O)N2CCCCC2)cc1	inactive
COc1ccc(Cc2nnc(N/N=C/c3ccccc3O)[nH]c2=O)cc1OC	5.62 µM (active)
Cc1ccc(NC(=O)CN2C(=O)c3ccccc3S2(=O)=O)cc1C	inactive
CC1=C(CC[C@@H](C)CO)OC2CC3C4CCC5CC(O)CCC5(C)C4CC(=O)C3(C)C12 (stereo not given in full)	inactive
Cc1cc(C)c2nc(NNC(=O)c3ccc(S(=O)(=O)N4CC(C)CC(C)C4)cc3)sc2c1 (stereo not given)	inactive
O=C(c1cc(COc2cccc(C(F)(F)F)c2)on1)N1CCC(c2ccncc2)CC1	inactive

SMILES	Potency
COc1cnc(-c2ccccn2)nc1NC(C)C	6.31 µM (active)
Cc1n(Cc2ccccc2)c2ccccc2[n+]1Cc1ccccc1	inactive
O=S(=O)([N-]c1nc2ccccc2nc1-[n+]1ccc(Cc2ccccc2)cc1)c1ccc(Br)s1	3.55 µM (active)
COc1cc(/C=C/C(O)=C/C(=O)/C=C/c2ccc(O)cc2)ccc1O	inactive
COc1ccc(OCc2cccc(C(=O)Nn3cc([N+](=O)[O-])cn3)c2)cc1	inactive
CC(C)NC1CCC(Nc2ccnc3cc(Cl)ccc23)CC1 (stereo not given)	15.8 µM (active)
COc1ccc(N2C3=C(CC4=C2CC(C)(C)CC4=O)C(=O)CC(C)(C)C3)cc1	inactive
CC1CCCCN1S(=O)(=O)c1ccc(C(=O)Nc2nnc(-c3ccccc3Cl)o2)cc1 (stereo not given)	inactive
CC(C)C[C@H](NC(=O)c1[nH]cnc1C(=O)Nc1ccc(CNC(=O)OC(C)(C)C)cc1)C(=O)OCc1ccccc1	inactive
CCN(Cc1ccccc1)S(=O)(=O)c1ccc(C(=O)Nc2nnc(C3CC3)o2)cc1	inactive
Cc1onc(-c2ccccc2)c1C(=O)N/N=C/c1c[nH]c2ccccc12	inactive
CC(C)CC(N)c1csc(NC(=O)Nc2ccccc2C(C)(C)C)n1 (stereo not given)	inactive
COc1cc(C)c(C(=O)CC(=O)c2c(C)cc(OC)cc2C)c(C)c1	inactive
O=C(Nc1cccc(Br)c1)c1ccc(Cl)c(S(=O)(=O)N2CCOCC2)c1	inactive
O=C(Nc1cccc2cccnc12)c1csc(COCCO)n1	inactive
CN(C)S(=O)(=O)c1cccc(N2C(=O)CC3(CCCCC3)CC2=O)c1	inactive
CC(=O)c1ccc(NC(=O)COC(=O)c2c3c(nc4ccccc24)/C(=C\c2cccs2)CCC3)cc1	inactive
COc1cccc(C(=O)Oc2c(CN3CCOCC3)cc(Cl)c3cccnc23)c1	inactive
O=C1C=CCC(/C=C/c2ccccc2)O1 (stereo not given)	31.6 µM (active)
CCOc1cc(CNCCO)cc(Br)c1OCc1ccccc1	inactive
Cc1[nH]c(=O)c(C(=O)/C=C/c2ccccc2)c2c1CCCC2	11.2 µM (active)
CCOC(=O)c1c(-n2cccc2)sc2c1CCCC2=O	inactive
O=C(Nc1nc(-c2ccccn2)cs1)Nc1ccc(F)cc1F	11.2 µM (active)
CCc1cc[n+](C2=C([O-])c3ccccc3C(=O)/C2=N\S(=O)(=O)c2cccs2)cc1	17.8 µM (active)
COc1ccc(-c2sc3ccc(OC)cc3c2-c2ccc(O)cc2)cc1	inactive
